Data: paper PMC5540273 (PLoS ONE, 2017)

How the values were obtained:
Details in all cases: concentration: 1 μM, replicates: in singlicate; n = 1
[1] = test system: HIPK4
[2] = test system: HPK1
[3] = test system: HUNK
[4] = test system: ICK
[5] = test system: IGF1R
[6] = test system: T1, IKK-alpha
T1 construct: gene CHUK

[7] = test system: T2, IKK-beta
T2 construct: gene IKBKB

[8] = test system: T3, IKK-epsilon
T3 construct: gene IKBKE

[9] = test system: INSRR
[10] = test system: INSR
[11] = test system: IRAK1
[12] = test system: IRAK3
[13] = test system: IRAK4
[14] = test system: ITK
[15] = test system: JAK1(JH1domain-catalytic)
[16] = test system: JAK1(JH2domain-pseudokinase)
[17] = test system: JAK2(JH1domain-catalytic)
[18] = test system: JAK3(JH1domain-catalytic)
[19] = test system: T4, JNK1
T4 construct: gene MAPK8

[20] = test system: T5, JNK2
T5 construct: gene MAPK9
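Also: KINOMEscan kinase panel screen.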

Compound	%Inh [1]	%Inh [2]	%Inh [3]	%Inh [4]	%Inh [5]	%Inh [6]	%Inh [7]	%Inh [8]	%Inh [9]	%Inh [10]	%Inh [11]	%Inh [12]	%Inh [13]	%Inh [14]	%Inh [15]	%Inh [16]	%Inh [17]	%Inh [18]	%Inh [19]	%Inh [20]
CCc1ccc(-c2ccc3c(c2)-c2n[nH]cc2S(=O)(=O)N3C)cc1	23%	16%	34%	0%	0%	0%	0%	0%	0%	0%	0%	0%	0%	0%	18%	14%	3%	0%	1%	0%
Cn1cncc1C(=O)NC1CCN(c2ccnc(Nc3ccc(F)cc3)n2)C1 (stereo not drawn) [GSK1379717]	0%	68%	0%	31%	0%	25%	17%	33%	0%	10%	41%	0%	26%	1%	17%	0%	100%	0%	29%	3%
COc1ccc2cc(-c3nc(-c4ccccc4C(C)C)[nH]c3-c3ccncc3)ccc2c1 [SB-660566]	0%	37%	0%	22%	9%	19%	26%	14%	1%	5%	23%	0%	42%	8%	11%	0%	100%	0%	23%	44%
COC(=O)C(NC(=O)NC1CCN(c2ccnc(Nc3ccc(F)cc3)n2)C1)c1ccccc1 (stereo not drawn) [GSK1379712]	8%	51%	0%	9%	5%	0%	0%	32%	0%	2%	31%	6%	0%	0%	17%	5%	0%	0%	1%	0%
Cc1cccc2c(-c3ccncn3)c(-c3ccc(F)cc3)nn12 [GW515532]	8%	3%	0%	9%	0%	37%	18%	0%	16%	75%	0%	8%	3%	7%	5%	6%	36%	0%	33%	74%
CS(=O)(=O)CCNCc1nc(-c2ccc3ncnc(Nc4ccc5c(cnn5Cc5ccccc5)c4)c3c2)cs1.Cl.Cl [GW569716]	0%	32%	28%	2%	19%	38%	8%	0%	0%	0%	37%	0%	19%	17%	0%	0%	0%	0%	12%	2%
Cc1c(Cn2c3ccccc3n3c(=O)cc(N4CCOCC4)nc23)cccc1C(F)(F)F [GSK2306394]	0%	5%	0%	6%	33%	35%	27%	0%	11%	0%	0%	14%	11%	11%	13%	0%	35%	0%	21%	5%
COc1ccc(CSc2nnc(-c3ccc4c(c3)CCO4)o2)cc1	0%	0%	0%	0%	0%	0%	0%	0%	0%	0%	0%	0%	0%	8%	18%	0%	0%	0%	0%	0%
CN1c2ccc(-c3ccc(C(N)=O)cc3)cc2-c2[nH]ncc2S1(=O)=O	4%	28%	0%	0%	5%	0%	0%	0%	0%	0%	0%	10%	0%	0%	0%	37%	27%	0%	0%	0%
Cc1ccc(NC(=O)Nc2ccccc2F)cc1-c1ccc(C(=O)Nc2ccncc2)cc1 [GSK1398477]	0%	44%	31%	18%	0%	0%	6%	19%	11%	16%	0%	31%	1%	19%	12%	0%	12%	0%	28%	27%
Cc1ccc(NC(=O)Nc2ccc(Cl)c(C(F)(F)F)c2)cc1-c1ccc(C(=O)Nc2ccncc2)cc1 [GSK1398470]	8%	56%	9%	4%	26%	0%	0%	29%	5%	23%	0%	9%	0%	18%	5%	0%	0%	0%	16%	14%
Fc1ccc(-c2nc[nH]c2-c2ccncc2)cc1 [SB-217360]	0%	0%	55%	0%	3%	9%	0%	0%	0%	24%	0%	0%	0%	5%	0%	28%	27%	0%	79%	95.6%
